# A selection: hits, their analogues and other compounds. The true share with any hit is near 19%.
# TDP1 cell CPT = DT40-hTDP1 cell growth loss with CPT; chicken DT40 Tdp1-/-;hTDP1 cells + 20 nM CPT, ATP luminescence, 48 h; Potency, µM (titrated, usually from 46.2 µM), for the others: at the highest dose activity change, negative = growth inhibition, usual class: inhibitors; actives 12% (n = 420,000); AID 686979; note: potency is the fitted concentration of half-maximal effect; nearly all actives have a fitted effect of over 55% in size
#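 Chicken DT40 Tdp1-/- cells complemented with human TDP1, 400 cells/well, exposed to compounds plus 20 nM camptothecin for at least 48 h at 37 C; viability read as ATP content by CellTiter-Glo luminescence.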
# HT1080 IDH1KD tx = kills HT-1080 cells with IDH1 knockdown | HT-1080 IDH1 knockdown viability, ATP luminescence, 48 h | actives 2% (n = 360,000) | Potency, µM (doses to about 46.1 µM), inactives show at the top dose activity, negative = toxicity, usual class: cytotoxic | AID 686971;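 note: potency is the fitted concentration of half-maximal effect; 0% = DMSO wells and -100% = cell-free medium wells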
#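 CellTiter-Glo luminescence after 48 h compound exposure at 37 degrees C of IDH1-knockdown HT-1080 cells in 5% FBS RPMI. %Activity scaled between DMSO wells and cell-free media wells, with curves fitted and assigned curve classes.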
# IL-1B inflam inh = inflammasome signaling inhibition, IL-1 beta readout. THP-1 LPS/ATP IL-1B secretion, AlphaLISA, 16 h; active compounds read low. activity change, % at 57.5 µM. actives 4.7% (n = 360,000); in the data active = activity change below about -50%; inconclusive = mostly about -30% to -49%
#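 Secreted IL-1B measured by AlphaLISA bead assay after 16 h compound exposure of THP-1 cells; compounds (final up to 57.5 uM) added 1 h before LPS (250 ng/mL) and ATP (1.25 mM) stimulation; lower signal means less secretion.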
# HT1080-NT tox = kills 2HG-producing HT-1080-NT fibrosarcoma cells; actives 1.6% (n = 360,000); AID 686970; Potency, µM (series often up to 46.1 µM), for inactives: at the highest dose activity, negative = less viability, usual class: cytotoxic; HT-1080-NT fibrosarcoma viability, CellTiter-Glo ATP luminescence, 48 h;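 note: NT is the 2HG producing partner of a matched IDH1 knockdown line; potency is the fitted concentration of half-maximal effect; 0% = DMSO-treated cells and -100% = media-only wells without cells; nearly all actives have a fitted effect of over 55% in size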
#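 Toxicity toward the 2HG-producing NT line was scored as %Activity, normalised to DMSO and no-cell wells, from CellTiter-Glo luminescence after 48 hours' treatment.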
# ELG1 repair inh = blocks ELG1-dependent DNA repair in HEK293T cells. actives 2.3% (n = 330,000). AID 504467. HEK293T ELG1-luciferase reporter, luminescence, 16 h; DNA damage induced by 5-fluorouridine. Potency, µM (series often up to 46.1 µM), for the others: at the highest dose activity change, negative = inhibition, most hits filed as inhibitors; note: potency is the fitted concentration of half-maximal effect; nearly all actives have a fitted effect of over 55% in size
#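 Cells (2,000 per well) received 5-fluorouridine plus test compound or DMSO and were incubated 16 hr at 37 °C, 5% CO2. Luciferase activity was read by luminescence 30 min after ONE-Glo addition; signal suppression marked inhibition of damage-induced ELG1 function.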
# TDP1 cell noCPT = qHTS for Inhibitors of human tyrosyl-DNA phosphodiesterase 1 (TDP1): qHTS in cells in absence of CPT; DT40 Tdp1-/- hTDP1 cells, no CPT, ATP luminescence, 48 h; Potency, µM (top dose mostly 46.2 µM), for the others: top-dose activity change, negative = growth inhibition, actives largely listed as inhibitors; actives 15% (n = 420,000); AID 686978, 2013; note: potency is the fitted concentration of half-maximal effect; nearly all actives have a fitted effect of over 55% in size
#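 Cells were dispensed at 400 per well, compounds added by pin tool, plates incubated ≥48 hr at 37 °C, then CellTiter-Glo added for 30 min at room temperature before luminescence reading. Line: DT40 Tdp1-/- complemented with hTDP1; camptothecin omitted.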
# * = called active by the depositor; ? = inconclusive; / = no result shown. Unless noted, calls come from the whole dose curve; as a rule, active = well fitted curve in the direction sought with a large enough effect; inconclusive = small, poorly fitted or top-dose-only effect, or another doubt; inactive = no such curve, though single readings can be large; an effect the other way counts as inactive or inconclusive. Unless noted, % is set by controls: 0 for no effect and ±100 for the full control effect.
SMILES,TDP1 cell CPT,HT1080 IDH1KD tx,IL-1B inflam inh,HT1080-NT tox,ELG1 repair inh,TDP1 cell noCPT
Cc1cc(C(=O)COC(=O)c2cc(O)c3ccccc3c2O)c(C)n1CC1CCCO1 (stereo not drawn),16.4µM*,-14.2%,30.4,-14.5%,0.2%,?
Cn1c(-c2ccc(F)cc2)cnc1NCc1cccc(F)c1,?,?,-11.9,5.9%,21.3%,18.4µM*
CC1=C(C(N)=O)C(c2ccccc2F)n2nc(-c3ccc(Cl)cc3)nc2N1 (stereo not drawn),-15.4%,/,/,/,/,-16.4%
CCN(CC)CCSc1nnc2c3cc(C)ccc3n(Cc3ccccc3)c2n1,?,23.1µM*,-67.3*,16.4µM*,-6.6%,20.6µM*
Cc1ccc(Cn2c(CCCO)nc3ccccc32)cc1,?,-19.3%,7.5,-18.2%,4.7%,?
C[C@@H]1CN([C@H](C)CO)C(=O)c2cc(NC(=O)Cc3ccccc3)ccc2O[C@H]1CN(C)Cc1ccc(Oc2ccccc2)cc1,?,?,?,?,-23.2%,?
O=C(NC1CCN(C(=O)NCc2ccccc2)CC1)c1ccc(F)cc1,-1.6%,15.0%,18.1,11.1%,7.5%,-11.6%
C=CCNc1n[nH]c(=S)s1,5.17µM*,7.3%,-13.0,9.8%,/,2.59µM*
COCCNC(=O)c1ccc2c(c1)N(Cc1cc(C)ccc1C)C(=O)c1ccccc1S2=O (stereo not drawn),?,/,/,/,/,14.6µM*
CCCCOC(=O)n1c(SCC(=O)N(CC)CC)nc2ccccc21,20.6µM*,4.0%,-19.9,-4.1%,?,?
Cc1ccc(N2C(=O)c3cccc([N+](=O)[O-])c3C2=O)cc1C,-1.1%,16.5%,?,21.3%,7.9%,-11.8%
Cc1cc(C)cc(NC(=O)Cn2c(=O)n(-c3ccc(C)c(C)c3)c(=O)c3oc4ccccc4c32)c1,8.2%,/,/,/,/,4.1%
Cc1nnc(SCC(=O)N2CCC(c3noc4ccc(F)cc34)CC2)s1,?,3.6%,-26.5,2.9%,?,?
Cc1cccc(N2CCN(C(=O)CNC(=O)C3CCCCC3)CC2)c1C,18.4µM*,?,3.5,-19.8%,?,?
COc1cc(NC(=O)CCCSc2nc(-c3ccco3)cc(C(F)(F)F)n2)cc(OC)c1OC,?,-17.0%,-6.9,-15.8%,?,?
CCOC(=O)N1CCN(c2cc(N3CCOCC3)c(F)cc2[N+](=O)[O-])CC1,-28.9%,-0.4%,-13.9,-0.2%,-10.6%,?
O=C(O)C1Cc2ccccc2CN1C(=O)CSc1nnc2ccccn12 (stereo not drawn),1.2%,6.3%,0.0,1.8%,11.1%,1.3%
CS(=O)(=O)c1ccc(Nc2nc(C(N)CCc3ccccc3)cs2)cc1 (stereo not drawn),23.1µM*,?,-2.1,?,/,20.6µM*
O=C(Nc1ccc(F)cc1F)N1CCN(c2ccc(Cl)c(Cl)c2)CC1,6.51µM*,/,/,/,/,4.61µM*
c1ccc(-c2ccc(CNC3CC3)cc2)cc1,?,-5.8%,-87.3*,6.5%,4.1%,-0.3%
O=C(/C=C\c1ccccc1)NCC(=O)N/N=C/c1ccc(O)cc1O,20.6µM*,?,177.3,?,-6.5%,8.2µM*
CCOC(=O)CN1C(=O)C(C)(C)Oc2ccc(C(=O)Nc3ccccc3)cc21,?,-1.9%,-22.8,-8.4%,13µM*,?
C(=C\c1nc(-c2ccncc2)no1)/c1ccccc1,-6.6%,-6.0%,-22.2,0.0%,5.1%,16.4µM*
CN(C)c1ccc(/C=C(\C#N)c2ccccn2)cc1,-28.5%,?,-10.0,?,?,23.1µM*

# Source: PubChem
